The values below come from PubChem BioAssay (NCI).

The panel holds about 83,000 compounds, 20% with a hit somewhere; the sample as a whole holds those more often.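 Activity criterion: percent growth below 10, measured after cells in 96-well plates were exposed to a single compound concentration for 48 hours.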 Values without a mark were called inactive. Active and inactive are the calls of the source.

Common to all, as to experiment: NCI-60 one-dose screen, 48 h (100 = growth as untreated, 0 = no growth, -100 = all killed)
What all share (settings): 10 µM unless noted

Assay [1] relates to HCT-15 colon.
Assay [2] concerns HT29 colon.
The subject of assay [3] is SNB-75 CNS.
In assay [4] the test system is SNB-19 CNS.
The subject of assay [5] is U251 CNS.
The subject of assay [6] is PC-3 prostate.
Assay [7] has as its system SK-MEL-5 melanoma.
Assay [8] concerns UACC-62 melanoma.
For assay [9], the system named is LOX IMVI melanoma.
The subject of assay [10] is SK-MEL-28 melanoma.

For `COC(=O)CCc1cc(O)c2c(c1)[C@@H](C(=O)OC)[C@H](c1ccc(O)c(O)c1)O2`, the growth in [1] is 50.3%; in assay [2] it was 95%; in assay [3] it was 71.2%; in assay [4], 74.9%; in assay [5] it was 71%; in assay [6] it was 85.5%. For the same compound, the growth was 76.4% in assay [7], 66% in assay [8], 63.4% in assay [9] and 73.8% in assay [10].
Consider `CC(=O)ON1CCCC(P(=O)(OCOC(=O)C(C)(C)C)OCOC(=O)C(C)(C)C)C1=O` (stereo not given), for which the growth in assay [1] is 3.57% (active); in assay [2], -4.49% (active); in assay [3], 25.4%; in assay [4] it was -7.66% (active); in assay [5] it was -8.95% (active); in [6], 17.7%. Also, the growth is -55.7% (active) in assay [7], -64.7% (active) in [8], 9.18% (active) in assay [9] and -46.9% (active) in assay [10].
In the case of `CC(C)C[C@H](C(=O)O)N(C)C(=O)[C@@H]1CCCN1C(=O)[C@H](C)OC(=O)[C@H](CCC(N)=O)NC(=O)[C@@H]1CCC(=O)N1`, the growth in assay [1] is 95.9%; in assay [2], 104%; in [3], 84.3%; in assay [4], 102%; in assay [5], -37% (active); in assay [6], 96.6%. Further, the growth is 95.6% in assay [7], 102% in assay [8], 104% in [9] and 103% in assay [10].
Regarding `COc1ccc(NC(=O)c2ccc(Nc3ncnc4[nH]c(C)c(C)c34)cc2)cc1`, the growth in assay [1] is 103%; in assay [2], 103%; in assay [3] it was 93.5%; in assay [4] it was 105%; in assay [5], 101%; in assay [6], 109%. Also, the growth in [7] was 98.6%; in assay [8], 99.6%; in assay [9] it was 104%; in assay [10] it was 102%.
For the compound `Cc1ccc(-c2nc(C#N)c(S(=O)(=O)N(C)CCO)o2)cc1`, the growth in assay [1] is 37.6%; in assay [2] it was 28.1%; in [3] it was 101%; in [4], 86.5%; in assay [5], 83.7%; in assay [6], 99.8%. In addition, the growth was 71.4% in assay [7], 62.4% in assay [8], 41.9% in [9] and 82% in assay [10].
With `Cc1nc2sc(C(=O)Nc3cccc4ccccc34)c(N)c2cc1C(C)O` (stereo not given), the growth is 14.4% in assay [1]; 4.82% (active) in [2]; 29% in assay [3]; 34% in assay [4]; 25.4% in assay [5]; 30.7% in assay [6]. Moreover, the growth was 8.93% (active) in [7], 36% in [8], 26.9% in assay [9] and 66.9% in [10].
As for `N#Cc1c(-c2ccc(F)cc2)c(C#N)c2c(C#N)c(N)nn2c1N`, the growth in [1] was 106%; in [2] it was 98.7%; in assay [3] it was 87.8%; in [4] it was 108%; in [5], 94.7%; in [6] it was 77.4%. The growth in assay [7] was 96.8%; in [8] it was 105%; in [9], 89.9%; in assay [10], 111%.
As for `COc1ccc(Cc2nc(C#N)c(N3CCN(c4ccc(F)cc4)CC3)o2)cc1`, the growth in assay [1] is 76%; in [2], 79.8%; in [3], 65.2%; in assay [4] it was 99.1%; in assay [5], 103%; in assay [6], 85.9%. Also, the growth in [7] was 100%; in assay [8], 76.1%; in assay [9], 96.1%; in assay [10], 97.9%.
In the case of `CCCCC(=O)Nc1c(C(=O)Nc2ccccc2)sc2nc3c(cc12)C(OC(=O)CCCC)CCC3` (stereo not given), the growth in [1] is 81.3%; in [2] it was 79.4%; in assay [3] it was 89.3%; in assay [4] it was 97.2%; in [5], 79.8%; in [6] it was 90.7%. In addition, the growth in assay [7] was 84.5%; in assay [8], 87.6%; in [9] it was 85.1%; in assay [10], 110%.
Consider `COc1ccc2oc(=O)cc(-c3nc4ccc(N)cc4[nH]3)c2c1`, for which the growth in assay [1] is 97.7%; in assay [2], 97.3%; in assay [3] it was 53.6%; in assay [4], 90.9%; in assay [5] it was 86.2%; in [6] it was 81.1%. For the same compound, the growth was 81.5% in assay [7], 91.5% in [8], 78.6% in [9] and 111% in [10].
With `CN1CCN(/C=C2\CC(C(=O)NCc3ccc(Cl)cc3Cl)NC2=O)CC1` (stereo not given), the growth was 108% in [1]; 99% in assay [2]; 106% in assay [3]; 100% in assay [4]; 100% in assay [5]; 90.9% in [6]. Further, the growth in assay [7] was 95.8%; in assay [8] it was 96.6%; in assay [9], 100%; in assay [10], 110%.
For the compound `COc1ccc2[nH]c(=O)c(/C=C/C(=O)/C=C/c3ccc(O)c(OC)c3)cc2c1`, the growth in assay [1] was 2.08% (active); in assay [2], -38.7% (active); in assay [3], 59.8%; in assay [4] it was 36.3%; in [5], -13% (active); in [6], 9.53% (active). The growth was 9.36% (active) in assay [7], 10.8% in assay [8], -36% (active) in assay [9] and 16.8% in assay [10].
